Screening data (PubChem)
Compounds with a hit are over-represented: about 22% of the library has one in this group of screens.
CYP2C19 inh = human CYP2C19 inhibition; CYP2C19 Supersomes, luciferin-H EGE luminescence, 30 min; P33261; inhibition, % at 5 µM; 96,000 compounds, 21% hits;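 active = CYP2C19 inhibition above a set limit at 5 µM in the primary screen, cut at about 50% in these data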;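 note: plate controls were negative control wells for no effect and 2.5 mM tranylcypromine positive control for full effect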
Target sequence (P33261 whole entry, looked up): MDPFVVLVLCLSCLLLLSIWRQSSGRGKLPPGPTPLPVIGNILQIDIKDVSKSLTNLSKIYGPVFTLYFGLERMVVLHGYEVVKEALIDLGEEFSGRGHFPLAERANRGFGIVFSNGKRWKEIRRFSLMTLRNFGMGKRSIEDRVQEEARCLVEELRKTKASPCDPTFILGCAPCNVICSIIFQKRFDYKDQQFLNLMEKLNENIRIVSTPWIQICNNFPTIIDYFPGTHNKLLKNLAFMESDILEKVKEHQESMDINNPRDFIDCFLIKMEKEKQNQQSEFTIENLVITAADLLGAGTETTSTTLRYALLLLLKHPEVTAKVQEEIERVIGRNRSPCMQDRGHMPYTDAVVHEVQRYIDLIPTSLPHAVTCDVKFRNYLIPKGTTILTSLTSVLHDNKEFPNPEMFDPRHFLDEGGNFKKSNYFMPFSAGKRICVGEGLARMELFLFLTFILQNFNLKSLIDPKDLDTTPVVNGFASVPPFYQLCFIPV
CYP2C9 activ = CYP2C9 (human) activation | P11712 | recombinant CYP2C9, luciferin-H conversion, luminescence; active compounds read high; factor 1 = untreated enzyme, 0 = blocked | activation factor at 5 µM | 96,000 compounds, 1.4% hits | AID 1024;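 active = activation factor of 2 or more for CYP2C9 at a 5 µM dose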;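 note: 0 = sulfaphenazole-blocked wells and 1 = vehicle-only wells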
F-actin modifier = modifiers of cytoskeleton assembly. AID 836. 91,000 compounds, 0.18% hits. inhibition, % at 2 µM. HUVEC TNFa F-actin phalloidin imaging, high content;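 active = inhibition above the batch mean plus 3 SD and confirmed as a hit by visual image inspection, cut at about 30% in these data, passing the limit was not always enough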
CYP2C19 activ = cytochrome P450 2C19 (human) activation; P33261; recombinant CYP2C19, luciferin-H EGE luminescence; active compounds read high; 0 = fully inhibited enzyme, 1 = untreated enzyme; activation factor at 5 µM; 96,000 tested, under 10 active;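 active = activation factor of at least 2 at 5 µM in the primary screen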;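 note: 0 = wells with 2.5 mM tranylcypromine and 1 = vehicle-only wells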
CYP2C9 inh = inhibitors of human CYP2C9 | P11712 | CYP2C9 Supersomes, luciferin-H conversion, luminescence | inhibition, % at 5 µM | 96,000 compounds, 20% hits | AID 777;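 active = blocking of liver enzyme CYP2C9 beyond about 50% at 5 µM, limit read from the data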
E-sel TNF inh = TNF alpha driven E-selectin expression inhibition; HUVEC TNFa-induced E-selectin immunofluorescence, high content; inhibition, % at 2 µM; 120,000 compounds, 0.71% hits; AID 1246;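 active = inhibition above the batch mean plus 3 SD, and confirmed as a hit on visual image review, cut at about 43% in these data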;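 note: 0% = TNF-stimulated DMSO wells and 100% = unstimulated control wells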
* = called active by the depositor; . = no result given.

SMILES	CYP2C19 inh	CYP2C9 activ	F-actin modifier	CYP2C19 activ	CYP2C9 inh	E-sel TNF inh
CN(CC(=O)Nc1nc2ccccc2s1)S(=O)(=O)c1ccccc1	52.0*	0.6	-9.9	0.5	44.0	-25.2
CCOc1ccc(N(C(C)C(=O)N/N=C(\C)c2cccc(NC(=O)c3ccccc3)c2)S(C)(=O)=O)cc1 (stereo not drawn)	76.3*	0.3	-5.0	0.2	69.1*	-3.3
CC(=O)Oc1ccc2nc(CN3C(=O)c4ccc([N+](=O)[O-])cc4C3=O)oc(=O)c2c1	.	.	.	.	.	-36.0
CSCC[C@H](NC(=O)OC(C)(C)C)c1nnc(SCC=C(C)C)o1	51.3*	0.4	-5.9	0.5	56.7*	0.3
CC1(C)CC(=O)C2=C(C1)N(Cc1ccco1)C(=O)C2(NC(=O)C1CCCCC1)C(F)(F)F (stereo not drawn)	38.5	0.5	1.9	0.6	50.9*	-26.3
COC(=O)c1cccc(NC(=O)/C(=C\c2ccccc2)NC(=O)c2ccccc2Cl)c1	-3.9	0.8	11.5	1	21.9	-34.2
O=C(c1ccc2ccccc2n1)N1CCN(c2ccccc2O)CC1	58.5*	0.6	-41.2	0.4	40.9	-2.3
CCOC(=O)C1CCN(C(=O)c2ccc(OC)cc2OC)CC1	13.2	1.2	11.7	0.9	-24.6	-12.8
Cc1ccc(C)c(Nc2nc3nonc3nc2N2CCOCC2)c1	11.9	0.9	16.4	0.9	7.9	-64.8
C=CCn1c2ccccc2c2nnc(SC(CC)C(=O)Nc3sc4c(c3C#N)CCCC4)nc21 (stereo not drawn)	53.3*	0.3	-1.9	0.5	72.6*	52.5
O=C(O)CCC(=O)N1CCN(c2ccccn2)CC1	0.9	1	-25.2	1	-0.8	24.6
CC(=O)c1ccc(C(=O)N2CCCC(CCC(=O)N(C)CCc3ccccn3)C2)s1 (stereo not drawn)	.	.	.	.	.	-10.2
CCOC(=O)N1CCC(NC(=O)CSCc2nc(-c3ccc(OC)c(OC)c3)oc2C)CC1	27.1	0.7	4.3	0.7	31.8	-66.5
O=C1NCN(c2ccccc2)C12CCN(c1nnnn1-c1ccccc1)CC2	58.2*	0.8	3.6	0.4	20.0	11.7
Cc1ccnc(N/N=C/c2ccccc2)n1	.	.	.	.	.	-20.8
CCc1cccc(NC(=O)CSC2=NS(=O)(=O)c3ccccc32)c1	24.1	0.9	12.1	0.8	13.1	9.7
CCOC(=O)N1CCC2(CC1)C(C#N)=C(N)Oc1c2c(C)nn1-c1cccc(Cl)c1	30.4	0.3	-4.8	0.7	71.8*	-23.1
COc1ccc(S(=O)(=O)N(C)CC(=O)N2CCOCC2)cc1Cl	9.7	1	-16.0	0.9	3.6	9.1
Cc1onc(-c2ccccc2)c1C(=O)Nc1ccc2c(c1)OCCO2	30.2	0.8	.	0.7	23.8	3.2
Nc1c(NCc2ccccc2F)c(=O)[nH]c(=O)n1Cc1ccccc1	63.0*	0.3	.	0.4	74.8*	-12.2
COC(=O)CSc1nnc(-c2ccc(NS(=O)(=O)c3ccccc3)cc2)o1	47.4	0.1	25.8	0.5	94.2*	2.6
Cc1cc(NC(=O)c2cnn3cccnc23)nn1CC(=O)Nc1cccnc1	0.5	0.9	-18.4	1	7.3	-5.7
N=c1ccn(Cc2ccccc2Cl)cc1	-5.8	0.7	3.4	1.1	30.7	13.4
O=C(Nc1ccccc1)OCCNC(=O)c1ccccc1	47.4	0.7	-9.9	0.5	34.5	5.7
CS(=O)(=O)N(CC(=O)NC1CCCCC1)c1cccc(Cl)c1	30.1	0.8	12.1	0.7	19.4	-41.2
SMILES	CYP2C19 inh	CYP2C9 activ	F-actin modifier	CYP2C19 activ	CYP2C9 inh	E-sel TNF inh
Cc1onc(-c2c(Cl)cccc2Cl)c1C(=O)N/N=C(\N)COc1ccc(Cl)cc1	-2.0	0.1	-3.6	1	85.8*	4.2
COc1ccc(NC(=O)C(C)N(c2ccc(C)cc2)S(C)(=O)=O)cc1 (stereo not drawn)	90.1*	0.3	6.9	0.1	74.5*	.
O=C1c2ccccc2NC2CCCCCN12 (stereo not drawn)	.	.	5.8	.	.	-25.3
Cc1ccc(CCNC(=O)CN(C)S(=O)(=O)c2ccc3c(c2)c(=O)n(C)c(=O)n3C)cc1	15.5	0.9	-2.1	0.8	9.7	-4.7
CSc1cccc(NC(=O)CCCOc2ccc(Cl)cc2Cl)c1	.	.	.	.	.	-3.7
CCOC(=O)N1CCN(C(=S)Nc2cc(OC)c(OC)cc2C(=O)OC)CC1	97.5*	1	15.8	0	1.9	-18.2
O=C(NCCCn1ccnc1)c1cc(C(=O)C2CC2)c[nH]1	56.5*	0.4	13.1	0.4	60.9*	-12.6
CCOc1ccc(OCC)c(NC(=O)C2CCCN(S(=O)(=O)c3c(C)noc3C)C2)c1 (stereo not drawn)	5.9	0.9	33.2	0.9	7.6	-9.2
O=C1CCc2cc(S(=O)(=O)N3CCC(C(=O)NC4CCCC4)CC3)ccc2N1	14.7	0.5	-7.5	0.9	52.5*	-2.5
Cc1cc(C(=O)CSc2n[nH]c(N)n2)c(C)n1-c1ccc(F)cc1	.	.	-15.0	.	.	-4.8
Cc1sc2nc(C3CC3)nc(SCC(=O)N3CC(=O)Nc4ccccc43)c2c1C	30.0	0.3	.	0.7	65.6*	2.4
CCCNC(=O)C1CCN(c2nc(C)cc(C)n2)CC1	-6.6	1.3	4.3	1.1	-34.4	11.6
Cc1cc(C)n(-c2ccc(C(=O)OCc3nnc(-c4ccccc4)o3)cc2)n1	7.3	1	.	0.9	2.4	-55.4
CCN(CC)S(=O)(=O)c1ccc(NC(=O)C2COc3ccccc3O2)cc1 (stereo not drawn)	22.6	0.3	.	0.8	72.1*	-19.9
Cn1c(SCc2nc3ccccc3c(=O)[nH]2)nnc1-c1ccco1	50.6*	1	-0.9	0.5	-3.9	1.1
CC(=O)N1CCN(C(=O)COc2ccc(Br)cc2)CC1	88.8*	1	0.0	0.1	-0.4	4.8
CCOC(=O)c1c(NC(=O)CSc2nnc(CNc3ccc(Cl)cc3)o2)sc(C)c1C	.	.	32.8	.	.	7.3
CC(=O)Nc1ccc2oc(-c3ccccc3Br)nc2c1	27.2	0.3	6.9	0.7	72.6*	15.9
N#Cc1c(N)nc2c3c(sc(=N)c2c1N)NC(=O)CC3c1ccccc1 (stereo not drawn)	72.8*	0.9	-1.6	0.3	11.7	-42.4
Cc1cc(C)n(-c2nnc(SCC(=O)NC3CCCC3)c3ccccc23)n1	.	.	13.0	.	.	-22.2
CC(=O)c1cc(C#N)c(SCc2ccncc2)nc1C	97.0*	0.1	.	0	93.1*	-3.4
O=C(Nc1nnc(-c2ccccc2Cl)o1)c1ccc(S(=O)(=O)N2CCCCCC2)cc1	15.8	0.5	2.8	0.8	54.5*	-12.5
O=C(CN1CCOCC1)Nc1ncc(Cc2cccc3ccccc23)s1	26.7	1.1	-35.2	0.7	-5.4	-2.4
CC1Cc2nc(SCC(=O)OCc3ccccc3)n(C)c(=O)c2S1 (stereo not drawn)	87.1*	0.2	.	0.1	76.6*	8.9
COC(=O)C1C(=O)C2=C(CC1C)NC(C)=C(C(=O)OC1CCCCC1)C2c1ccc(N(C)C)cc1 (stereo not drawn)	.	.	-23.6	.	.	-19.9
CCCC(=O)Nc1ccc(NC(=O)c2ccco2)c(OC)c1	33.9	0.3	-5.7	0.7	71.2*	0.3
Cc1ccc(Oc2ncc(-c3ccc(Cl)cc3)cn2)cc1	25.3	1	-14.7	0.7	1.1	16.8
Cc1cc2oc(=O)cc(CN3CCCCC3C)c2c(C)c1Cl (stereo not drawn)	55.6*	0.9	5.1	0.4	11.0	15.9
O=C(N/N=C/c1ccncc1)c1cc(Br)ccc1OCc1ccccc1	.	.	.	.	.	7.2
